Molecules are shown by their SMILES. The source made the active and inactive calls. How the source made its calls: active means hit-call score of the fitted dose curve at least 0.9, where 1 is the maximum; inactive means score below 0.9.

From PubChem BioAssay (EPA / NIEHS) come the findings set out here.

Read-out in the experiment: UDP glucuronosyltransferase (UGT1A1), UGT1A1 (gene 54658)
In words: LTEA_HepaRG_UGT1A1: Life Technologies and Expression Analysis (LTEA) Assay for UDP glucuronosyltransferase (UGT1A1) using HepaRG (AID 2283538). Conditions: mRNA level, 48 h; actives raise or lower the signal. As for the experimental part: LTEA_HepaRG is a cell based, multiplexed-readout assay that uses HepaRG, a human liver cell line, with measurements taken at 48 hours after chemical dosing on a 96-well plate.LTEA_HepaRG_UGT1A1 is one of 102 assay component(s) measured in the LTEA HepaRG cell culture assay. It is a marker of Steatosis/NR mediated metabolism.Data from the assay component LTEA_HepaRG_UGT1A1 was analyzed into 1 endpoint. This assay endpoint, LTEA_HepaRG_UGT1A1, was analyzed with bidirectional fitting relative to DMSO as the negative control and baseline of activity. Using a type of inducible reporter, measures of mRNA induction for gain or loss-of-signal activity can be used to understand regulation of transcription factor activity. To generalize the intended target to other relatable targets, this assay endpoint is annotated to the transferase intended target family, where the subfamily is glucuronosyltransferase.
A total of 1060 chemcials from the ToxCast library were tested in eight-point concentration-response experiments. Cell culture and cytotoxicity assays were conducted at Thermo Fisher Scientific's Custom Services facility (Madison, WI). A single lot of human HepaRG cells (Thermo Fisher Scientific, Frederick, MD) was used for the cell culture experiments. 96-well format collagen type I coated plates of human HepaRG cells were prepared using established methods. Briefly, cryopreserved HepaRG cells were thawed, plated at a density of approximately 100,000 cells/well in HepaRG Thaw, Plate, and General Purpose media (HPRG770, Thermo Fisher Scientific), and incubated for 48 hours. 0.5% DMSO was selected as vehicle control to balance the requisite need of DMSO in HepaRG cultures to maintain differentiation (for example, baseline metabolism, proportions of hepatocytes vs. cholangiocytes), while enabling further hepatic receptor pathway activation (for example, PXR and CAR) in response to chemical exposure. 48 hours after plating, the culture medium was replaced with HepaRG Serum-Free Incudtion Media. Cells were exposed to each test chemical in duplicate and maintained in CO2 incubators for another 48 hours. Chemical plates were thawed to room temperature and 200x concentrations of treatment groups were prepared. 8-point conentration-reponse curves were made with the highest exposure at 100 uM, followed by half-log dilutions, all in 0.5% DMSO. Each test plate contained variouse controls, induction positive controls (1mM phenobarbital), cytotoxicity positive controls ([…] aflatoxin B1), vehicle controls (0.5% DMSO), and total lysis controls (0.5% DMSO). Cell morphology images were taken using an Essen IncuCyte FLR automated microscope, with six 96-well plates imaged in about 24 minutes. Images were captured and exported and JPEG files. Spent culture media was transfered to black-well plates for the LDH assay, and remaining media was sorted at -80 C for later use. Cells were treated with RLT buffer and frozen until shipped for gene expression analysis. Total RNA was isolated from the cell suspension in 75 uL of Buffer RLT (Qiagen, Germantown, MD 20874) by Quintiles/Expression Analysis (Durham, NC) using a custom isolation procedure. Total RNA from each plate well was transferred to a preamplification plate. Fluidigm's 96.96 Dynamic ArrayTM (Fluidigm, Amsterdam, the Netherlands) technology was used for gene expression analyses by quantitative reverse transcription polymerase chain reaction (qRT-PCR, performed by Quintiles/Expression Analysis, Durham, NC)89. Standard TaqManTM Assays (Applied Biosystems/ThermoFisher Scientific, Foster City, CA) were used to assess the expression of 93 genes selected based on their selectivity and sensitivity to important hepatic receptors known to be modulated by environmental chemicals; importance in human hepatocyte functionality; and hepatotoxicity. […]
With `COC(=O)c1ccccc1N`, the compound was classed as inactive. The same measure, in the same setting: to `Oc1ccccc1Cl` belongs “inactive”.

Regarding `Nc1ccc(N=Nc2ccccc2)cc1`, the AC50 (usually the concentration giving half of the maximal activity seen) is 13 µM (active). Take `CCCCOC(=O)c1ccccc1C(=O)OCc1ccccc1`: the compound was classed as inactive. Still for that read-out and setting: to `CC(C)COC(=O)c1ccccc1C(=O)OCC(C)C` belongs “inactive”. As for `O=C(Nc1ccccc1)c1ccccc1I`, the AC50 is 13.1 µM (active). On the same count and under the same terms, to `CN(C)c1ccc(C(=O)c2ccc(N(C)C)cc2)cc1` belongs 13.2 µM (active). In the case of `CO[C@@H]1[C@H](OC(=O)NC(=O)CCl)CC[C@]2(CO2)[C@H]1[C@@]1(C)O[C@@H]1CC=C(C)C`, the call was inactive. With `CCC[CH2][Sn]([Cl])([CH2]CCC)[CH2]CCC`, the AC50 was 3.12 µM (active).

Turning to `CCCCCOC(=O)c1ccccc1C(=O)OCCCCC`, the compound was classed as inactive. On to `c1ccc(C2CO2)cc1` (stereo not given), for which the compound was called inactive.

As to `CCOc1cccc(C2(N3CCN(c4ccccc4)CC3)CCC(C)CC2)c1` (stereo not given), the AC50 was 43.5 µM (active). Consider `ClCCOCCCl`, for which the call was inactive. With `O=Cc1ccco1`, the compound was classed as inactive. As to `CN(C)C(=O)Nc1ccc(Cl)cc1`, the AC50 was 30.8 µM (active).

On to `C[C@]12C=CC3=C4CCC(=O)C=C4CC[C@H]3[C@@H]1CC[C@@H]2O`, for which the AC50 is 1.01 µM (active). For `CCCCCCCCn1sccc1=O`, the result was inactive. On the same count and under the same terms, next, `CCN(CC)CCO`: “inactive”. In the case of `CCNS(=O)(=O)C(F)(F)C(F)(F)C(F)(F)C(F)(F)C(F)(F)C(F)(F)C(F)(F)C(F)(F)F`, the call was inactive. Regarding `ClC1=C(Cl)[C@]2(Cl)[C@H]3[C@H]([C@@H]4C=C[C@H]3C4)[C@@]1(Cl)C2(Cl)Cl`, the AC50 is 6.68 µM (active). For `Nc1cc(Cl)cc(C(=O)O)c1Cl`, the call was inactive. On the same count and under the same terms, next, `CCCCC(CC)COC(=O)c1ccc(C(=O)OCC(CC)CCCC)c(C(=O)OCC(CC)CCCC)c1` (stereo not given): “inactive”. Still for that read-out and setting: to `OCCCBr` belongs “inactive”. In the case of `N#CC(Br)Br`, the outcome was inactive. On to `COc1cc(C=O)cc2c1[C@H](COC(N)=O)[C@]1(OC(C)=O)ON2C[C@H]2[C@@H]1N2C(C)=O`, for which the AC50 was 24.6 µM (active). For the compound `Brc1ccc(Oc2ccccc2)cc1`, the result was inactive. On to `Cn1cc(-c2ccccc2)c(=O)c(-c2cccc(C(F)(F)F)c2)c1`, for which the AC50 is 8.71 µM (active). `CCN(CC)N=O`: the outcome was inactive. Same read-out and setting: to `O=C1CCCO1` belongs “inactive”.

For `CC(C)(O)c1cnn2c(-c3ccc(F)c(-c4c(F)cccc4C#N)c3)cnc2n1`, the half-maximal activity concentration (AC50) is 0.268 µM (active).

On to `C[N+](C)(C)CC1CO1` (stereo not given), for which the result was inactive. For the compound `Clc1ccc(C(c2ccc(Cl)cc2)C(Cl)Cl)cc1`, the half-maximal activity concentration (AC50) is 6.66 µM (active). Turning to `CC(O)CCO` (stereo not given), the compound was classed as inactive. On to `Cc1ccc(N)cc1`, for which the compound was called inactive. Still for that read-out and setting: next, `[Cl-].[Cl-].[Hg+2]`: “inactive”. For the compound `Cc1cccc(N)c1N`, the AC50 was 17.2 µM (active).

Consider `COP(=S)(OC)SCN1C(=O)c2ccccc2C1=O`, for which the compound was called inactive. Same read-out and setting: next, `Clc1ccc(Cl)c(Cl)c1`: “inactive”.

In the case of `CCOC(=O)[C@]1(c2ccccc2)Oc2ccccc2[C@@H]1N`, the AC50 was 83.1 µM (active).

As to `Nc1ccc(Oc2ccc(N)cc2)cc1`, the AC50 is 78.9 µM (active).
